A selection: hits, their analogues and other compounds. The true share with any hit is near 5.4%.
HSF-1 act: HSF-1 activators, primary screen, NIH3T3-HGL cells, MG132 stress, luminescence, single point; NIH3T3-HGL HSF-1 luciferase reporter, 8 h; 100% = twice DMSO control signal; actives 1.7% (n = 300,000); activation, % at 9 µM;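 active means mean replicate activation of at least 50% with a set share of replicates each reaching 50%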;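 further: 0% = median of the neutral control wells and 100% = twice that signal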
NR0B1 inh: DAX1 (NR0B1) inhibitors, primary screen, cell-based, HEK293, Gal4-DAX1, luciferase luminescence | inhibition, % at 6.75 µM | Nuclear receptor subfamily 0 group B member 1 (Homo sapiens), P51843 | HEK293 Gal4-DAX1 luciferase reporter | actives 0.99% (n = 340,000);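 active means inhibition above the mean over all tested compounds plus 3 SD, cut at about 4.2% in these data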;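 further: 0% = DAX1-transfected cells with DMSO and 100% = empty-vector control cells with DMSO; inhibition shows as a rise in luminescence from relieved DAX1 repression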
AHR activator: AHR activators, primary screen, cell-based, luminescence, luciferase reporter, human. actives 2.5% (n = 320,000). activation, % at 5 µM. AHR-responsive luciferase reporter cells. Aryl hydrocarbon receptor (Homo sapiens), P35869; in the data active means activation above about 47%;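 further: 0% = vehicle wells and 100% = reference agonist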
FXN GAA850 act: FXN promoter activators, primary screen, cell-based, luciferase luminescence, HEK293 lucGAA850. HEK293 lucGAA850 FXN promoter luciferase reporter, 24 h; percent of 10 µM SAHA response. activation, % at 6 µM. actives 0.56% (n = 360,000). AID 540364, 2011;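 active means activation above the average of all compounds screened plus 3 SD, cutoff fixed separately per campaign, cut at about 7.5% in these data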;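 further: 0% = DMSO wells and 100% = 10 µM SAHA wells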
HSF1 inh: HSF1 inhibitors in luciferase reporter cells, primary screen, cell-based, NIH3T3, luminescence. NIH3T3-HGL HSE-luciferase, MG132-induced, luminescence 8 h; stronger effect = lower value. activity change, negative = inhibition, % at 7.5 µM (by protocol). actives 0.77% (n = 300,000). AID 2098, 2009;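 active means more than half of replicate wells show activity change below -50%, luminescence cut by over half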;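 further: luciferase reports HSF-1 transcriptional activity via heat shock element; 0% = median of DMSO wells and -100% = zero luminescence signal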
The depositor's hits bear a star; . = no result given.

SMILES | HSF-1 act | NR0B1 inh | AHR activator | FXN GAA850 act | HSF1 inh
CCc1ccc(Nc2nc(N)nc(CSc3nnnn3-c3ccccc3)n2)cc1 | 7 | 1 | 50* | 1 | 9
O=C(Nc1ccc2c(c1)OCCO2)c1ccc2ccccc2n1 | . | 3 | 52* | 4 | .
O=c1nc(-c2ccccc2)c2ccccc2[nH]1 | 2 | 0 | 4 | 2 | -3
Fc1cc(F)c2nc(Nc3nc4cc5c(cc4s3)OCO5)sc2c1 | 47 | 1 | 38 | 4 | 36
CCN(CC)CCN1C(=O)C(=O)/C(=C(/O)c2ccc(F)cc2)C1c1cccnc1 (stereo not given) | -5 | 5.0* | -2 | 2 | -7
O=C(c1ccc(COc2ccc(Cl)cc2)cc1)N1CCCCC1 | 54* | 1 | 9 | 5 | 29
CC(C)C(=O)Nc1ccc2nn(-c3ccc(F)cc3)nc2c1 | 21 | 0 | -4 | 3 | 15
NC(=O)COC(=O)CC12CC3CC(CC(Br)(C3)C1)C2 | -5 | 1 | -1 | -1 | -8
COc1ccc(OCc2cccc(C(=O)NN)c2)cc1 | -74 | -5 | 2 | 7 | -66*
COc1ccc(/C=C2\SC(N)=NC2=O)cc1 | -9 | 4.9* | . | -4 | 8
COc1ccccc1NC(=O)C1CC(C)OC1=O (stereo not given) | 32 | 3 | -3 | 0 | 9
COC(=O)c1sc(N2CCN(c3ccc(Cl)cc3)CC2)nc1N | 12 | -1 | -4 | 2 | 15
O=C(Nc1ccc(F)cc1)c1csc(Cc2ccccc2)n1 | 59* | 3 | 7 | 0 | 38
Cc1ccc(Nc2nc3c([nH]2)c(=O)n(C)c(=O)n3C)cc1 | 0 | 1 | 34 | -1 | -1
Fc1ccc(-c2nc3c(Cl)cc(C(F)(F)F)cn3c2Cl)cc1 | 10 | 7.9* | 27 | 1 | 2
Cc1cccc(OCC(=O)N(Cc2ccccc2)c2c(N)n(Cc3ccccc3)c(=O)[nH]c2=O)c1 | . | -1 | 1 | -3 | .
COC(=O)CNC(=O)c1cc(-c2ccncc2)nc2ccc(C)cc12 | -13 | 0 | 2 | . | 2

Bioassay records from PubChem BioAssay.
